Laboratory results taken from PubChem BioAssay (NCI).
The panel holds about 83,000 compounds, 20% with a hit somewhere; the sample as a whole holds those more often.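 The endpoint reported here, percent growth, reads 100 for growth as untreated, 0 for no net growth and -100 for all cells dead.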 Active and inactive are the calls of the source. Rule for the calls: active = growth percent below 10; inactive = the rest.

Assays:
Assay in all cases: NCI-60 one-dose screen, 48 h (100 = growth as untreated, 0 = no growth, -100 = all killed)
Details in all cases: 10 µM unless noted
NCI-H23 lung = system: NCI-H23 lung
NCI-H226 lung = system: NCI-H226 lung
NCI-H322M lung = system: NCI-H322M lung
HOP-62 NSCLC = system: HOP-62 NSCLC
NCI-H460 lung = system: NCI-H460 lung
HOP-92 NSCLC = system: HOP-92 NSCLC
NCI-H522 lung = system: NCI-H522 lung
A549/ATCC NSCLC = system: A549/ATCC NSCLC
786-0 renal = system: 786-0 renal
COLO 205 colon = system: COLO 205 colon

Measured: growth

S=C(Nc1ccccc1)c1ccccn1
inactive: NCI-H23 lung 87.5% | NCI-H226 lung 94.7% | NCI-H322M lung 101% | HOP-62 NSCLC 75.2% | NCI-H460 lung 100% | HOP-92 NSCLC 84.6% | NCI-H522 lung 74.4% | A549/ATCC NSCLC 91.7% | 786-0 renal 96.5% | COLO 205 colon 67.9%

COc1ccc(C(=O)c2cc(OC)c(C)c(OC)c2)cc1OC(=O)CCl
active: NCI-H460 lung 7.36%
inactive: NCI-H23 lung 27.4% | NCI-H226 lung 104% | NCI-H322M lung 44% | HOP-62 NSCLC 30.2% | HOP-92 NSCLC 75.8% | NCI-H522 lung 16.2% | A549/ATCC NSCLC 28.5% | 786-0 renal 42% | COLO 205 colon 80.8%

C=C(C)[C@@H]1CC[C@]2(C(=O)N=C=S)CC[C@]3(C)[C@H](CC[C@@H]4[C@@]5(C)CCC(=O)C(C)(C)[C@@H]5CC[C@]43C)[C@@H]12
active: NCI-H460 lung 6.85% | COLO 205 colon -19.1%
inactive: NCI-H23 lung 32.9% | NCI-H226 lung 48.8% | NCI-H322M lung 42.8% | HOP-62 NSCLC 30.1% | HOP-92 NSCLC 18.2% | NCI-H522 lung 15.3% | A549/ATCC NSCLC 26.2% | 786-0 renal 37.2%

C=C1C(=O)O[C@H]2[C@H]1CC/C(COC(=O)NCc1nc3ccccc3[nH]1)=C\CC[C@@]1(C)O[C@@H]21
active: NCI-H522 lung -43.9%
inactive: NCI-H23 lung 87.2% | NCI-H226 lung 88.4% | NCI-H322M lung 112% | HOP-62 NSCLC 95% | NCI-H460 lung 102% | HOP-92 NSCLC 136% | A549/ATCC NSCLC 94.6% | 786-0 renal 101% | COLO 205 colon 18.8%

COc1cc(-c2csc(NC(=O)Nc3ccc(C(F)(F)F)cc3)n2)cc(OC)c1OC
inactive: NCI-H322M lung 33.5%
active: NCI-H23 lung 2.62% | NCI-H226 lung 0.0527% | HOP-62 NSCLC 9.05% | NCI-H460 lung 4.98% | HOP-92 NSCLC -24.5% | NCI-H522 lung -25% | A549/ATCC NSCLC 5.16% | 786-0 renal -10% | COLO 205 colon -44.4%

COC(=O)c1cc2c3c(cc(O)c2[nH]1)N(C(=O)C1Cc2cc(OC)c(OC)c(OC)c2N1)CC3CCl (stereo not given)
active: NCI-H23 lung -48.7% | NCI-H226 lung -35.1% | NCI-H322M lung -16.2% | HOP-62 NSCLC -54.7% | NCI-H460 lung -17.9% | HOP-92 NSCLC -35.9% | NCI-H522 lung -60.6% | A549/ATCC NSCLC -21% | 786-0 renal -47.6% | COLO 205 colon -70.4%

Cc1cc(Nc2nc(SCc3ccc(C(=O)Nc4ccc(F)cc4N)cc3)nn3cccc23)n[nH]1
inactive: NCI-H23 lung 42.8% | NCI-H226 lung 51.6% | NCI-H322M lung 52.8% | HOP-62 NSCLC 23.4% | HOP-92 NSCLC 53.6% | A549/ATCC NSCLC 30.8% | 786-0 renal 44.1%
active: NCI-H460 lung 9.98% | NCI-H522 lung -14.8% | COLO 205 colon -39.9%

CO[C@@]12C=C[C@@]34CCC(=O)N3c3ccccc3[C@@H](O1)C4C2
inactive: NCI-H23 lung 99.9% | NCI-H226 lung 96.8% | NCI-H322M lung 99.8% | HOP-62 NSCLC 97.7% | NCI-H460 lung 104% | HOP-92 NSCLC 93% | NCI-H522 lung 92.7% | A549/ATCC NSCLC 98.4% | 786-0 renal 101% | COLO 205 colon 105%

CN(C)C(CNc1oc(-c2cccc3ccccc23)nc1C#N)c1ccco1 (stereo not given)
inactive: NCI-H23 lung 97.1% | NCI-H226 lung 101% | NCI-H322M lung 99.9% | HOP-62 NSCLC 94.9% | NCI-H460 lung 101% | HOP-92 NSCLC 94% | NCI-H522 lung 86.9% | A549/ATCC NSCLC 91.6% | 786-0 renal 90.1% | COLO 205 colon 93.1%

COC(=O)c1ccc(NC(=O)CSc2nc(-c3ccc(F)cc3)nc3ccccc23)cc1
inactive: NCI-H23 lung 81.7% | NCI-H226 lung 87.4% | NCI-H322M lung 89.5% | HOP-62 NSCLC 75.5% | NCI-H460 lung 60.7% | HOP-92 NSCLC 77.7% | NCI-H522 lung 76.9% | A549/ATCC NSCLC 86.1% | 786-0 renal 105% | COLO 205 colon 93.8%

Oc1ccccc1-c1nc2c3ccccc3c3ccccc3c2o1
inactive: NCI-H23 lung 85.5% | NCI-H226 lung 85.8% | NCI-H322M lung 92.4% | HOP-62 NSCLC 101% | NCI-H460 lung 69.6% | HOP-92 NSCLC 83.8% | NCI-H522 lung 99.3% | A549/ATCC NSCLC 90.9% | 786-0 renal 99.2% | COLO 205 colon 85.7%

COc1cc(C(=O)Nc2cc(O)c(C/C=C(\C)CCC=C(C)C)c(O)c2)cc2c1O[C@]1(C)CC[C@@H](O)C(C)(C)[C@H]1C2
active: HOP-62 NSCLC 8.47% | HOP-92 NSCLC -2.91% | 786-0 renal -6.12% | COLO 205 colon -22.2%
inactive: NCI-H23 lung 27.8% | NCI-H226 lung 40.5% | NCI-H322M lung 48.2% | NCI-H460 lung 12.4% | NCI-H522 lung 18.8% | A549/ATCC NSCLC 11.9%

Cc1nn(-c2ccc(-c3ccc(OC(F)(F)F)cc3)cc2)c2nc(-c3ccccc3)nc(N)c12
inactive: NCI-H23 lung 97.7% | NCI-H226 lung 88.4% | NCI-H322M lung 86.4% | HOP-62 NSCLC 95.8% | NCI-H460 lung 83.2% | HOP-92 NSCLC 66.4% | NCI-H522 lung 83.7% | A549/ATCC NSCLC 85.2% | 786-0 renal 93.8% | COLO 205 colon 121%

O=c1[nH]nc(-c2ccccc2)c2sc(NC(=S)Nc3ccc(Cl)cc3)nc12
inactive: NCI-H23 lung 86% | NCI-H226 lung 89.3% | NCI-H322M lung 100% | HOP-62 NSCLC 79.4% | NCI-H460 lung 97.6% | HOP-92 NSCLC 97.2% | NCI-H522 lung 68.6% | A549/ATCC NSCLC 90.7% | 786-0 renal 92.5% | COLO 205 colon 101%

O=C(Nc1nc(-c2ccccc2)cs1)c1cc(-c2ccc(Br)cc2)nc2ccccc12
active: HOP-92 NSCLC 6.1%
inactive: NCI-H23 lung 51.6% | NCI-H226 lung 46.3% | NCI-H322M lung 81.5% | HOP-62 NSCLC 57.1% | NCI-H460 lung 31.3% | NCI-H522 lung 43.5% | A549/ATCC NSCLC 36.5% | 786-0 renal 65.4% | COLO 205 colon 56.2%

OCCNc1nc(NCCO)nc(Nc2ccc(C3=NN(c4cc(Cl)cc(Cl)c4)C(c4ccc(Cl)cc4)C3)cc2)n1 (stereo not given)
active: NCI-H460 lung -22.7% | A549/ATCC NSCLC 2.31% | 786-0 renal -19.6% | COLO 205 colon 7.12%
inactive: NCI-H23 lung 29.1% | NCI-H226 lung 109% | NCI-H322M lung 14.6% | HOP-62 NSCLC 15.9% | HOP-92 NSCLC 60.7% | NCI-H522 lung 58.9%

CCOC(=O)NCCc1nc2c([nH]1)c(=O)n(C)c(=O)n2C
inactive: NCI-H23 lung 93.7% | NCI-H226 lung 105% | NCI-H322M lung 103% | HOP-62 NSCLC 115% | NCI-H460 lung 106% | HOP-92 NSCLC 93.5% | NCI-H522 lung 92.5% | A549/ATCC NSCLC 104% | 786-0 renal 102% | COLO 205 colon 109%

N#Cc1nc(-c2ccccc2)oc1S(=O)(=O)NCC(c1ccc(Cl)cc1)N1CCCCC1 (stereo not given)
inactive: NCI-H23 lung 78.5% | NCI-H226 lung 117% | NCI-H322M lung 85.3% | HOP-62 NSCLC 96.3% | NCI-H460 lung 77.2% | HOP-92 NSCLC 79.4% | A549/ATCC NSCLC 89.2% | 786-0 renal 87.1% | COLO 205 colon 79.3%
active: NCI-H522 lung -18.3%

N#Cc1c(-c2ccc(F)cc2)nc(N/N=C/c2cccc(O)c2)nc1N1CCOCC1
inactive: NCI-H23 lung 99.9% | NCI-H226 lung 100% | NCI-H322M lung 81.4% | HOP-62 NSCLC 92% | NCI-H460 lung 98.3% | HOP-92 NSCLC 64.4% | NCI-H522 lung 69.5% | A549/ATCC NSCLC 82.3% | 786-0 renal 65.1% | COLO 205 colon 73.4%

CCCCN(CCCC)CC(CN(CC)CC)OC(=O)Nc1ccccc1 (stereo not given)
inactive: NCI-H23 lung 72.2% | NCI-H226 lung 103% | NCI-H322M lung 85% | HOP-62 NSCLC 75.4% | NCI-H460 lung 105% | HOP-92 NSCLC 75% | NCI-H522 lung 74.7% | A549/ATCC NSCLC 92.9% | 786-0 renal 83% | COLO 205 colon 79.6%

C=C(C)[C@@H]1CC[C@]2(C(=O)n3ccnc3)CC[C@]3(C)[C@H](CC[C@@H]4[C@@]5(C)CCCNC(C)(C)[C@@H]5CC[C@]43C)[C@@H]12
inactive: NCI-H23 lung 38.8% | NCI-H226 lung 64.5% | NCI-H322M lung 66.9% | HOP-62 NSCLC 66.3% | HOP-92 NSCLC 51.5% | NCI-H522 lung 50.7% | A549/ATCC NSCLC 23% | 786-0 renal 29.9%
active: NCI-H460 lung -71.8% | COLO 205 colon -69.8%

Cc1cccc(C)c1Nc1nnc(-c2ccc(F)cc2)o1
inactive: NCI-H23 lung 92.4% | NCI-H226 lung 96.1% | NCI-H322M lung 93.4% | HOP-62 NSCLC 107% | NCI-H460 lung 104% | HOP-92 NSCLC 95.5% | NCI-H522 lung 112% | A549/ATCC NSCLC 104% | 786-0 renal 112% | COLO 205 colon 100%

CCOC(=O)c1c(C)nc2c(c1N)/C(=C/c1cccs1)C(=O)N2Cc1ccccc1
inactive: NCI-H23 lung 74.5% | NCI-H226 lung 77.5% | NCI-H322M lung 91.9% | HOP-62 NSCLC 68.8% | NCI-H460 lung 67.1% | HOP-92 NSCLC 60.4% | NCI-H522 lung 58.3% | A549/ATCC NSCLC 77.9% | 786-0 renal 52.1% | COLO 205 colon 61.3%

C[C@H](Oc1cc(-c2cnn(C3CCNCC3)c2)cnc1N)c1c(Cl)ccc(F)c1Cl
inactive: NCI-H23 lung 71.6% | NCI-H226 lung 109% | NCI-H322M lung 75.2% | HOP-62 NSCLC 66.5% | NCI-H460 lung 57.9% | HOP-92 NSCLC 41.1% | NCI-H522 lung 73.1% | A549/ATCC NSCLC 72% | 786-0 renal 49.2% | COLO 205 colon 46.3%

COc1ccc2nc3c(n2c1)C(=O)C(=O)c1ccccc1-3
inactive: NCI-H226 lung 14.9% | NCI-H460 lung 14.9% | HOP-92 NSCLC 37.4% | COLO 205 colon 42.7%
active: NCI-H23 lung -42.1% | NCI-H322M lung -60.9% | HOP-62 NSCLC -72.9% | NCI-H522 lung -69.9% | A549/ATCC NSCLC -24.3% | 786-0 renal 8.6%

CSc1nc(-c2ccc(F)cc2)c(C#N)c(N2CCOCC2)n1
inactive: NCI-H23 lung 101% | NCI-H226 lung 80% | NCI-H322M lung 92.6% | HOP-62 NSCLC 97.3% | NCI-H460 lung 102% | HOP-92 NSCLC 73.9% | NCI-H522 lung 90.1% | A549/ATCC NSCLC 88.6% | 786-0 renal 93.7% | COLO 205 colon 106%
